# From PubChem BioAssay
# In the library only some 1.2% were active in any assay of this set; here they are far more common.
# GSH bead fluor: compound fluoresces at 488/530 nm on GSH beads; GSH beads flow cytometry, compound fluorescence 488/530 nm; active compounds read high; fluorescence (KMESF) at 10 µM; 190,000 compounds, 0.25% hits; in the data active means fluorescence above about 89;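 further: glutathione beads carrying GST-tagged Bcl family fusion proteins plus one bare bead set; values are compound well signal with DMSO vehicle wells as background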
# RGS8-Gao: regulators of human RGS8-Galphao interaction | P09471 | multiplexed bead flow cytometry, RGS8-Galphao binding; actives lie on both sides | response (percent of control binding), % at 10 µM | 220,000 compounds, 0.34% hits | AID 1423; in the data active means response below about 60% or above about 140%; inactive means in between;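 further: Galphao activated as the GDP aluminium fluoride complex binding bead-coupled RGS8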
# Target sequence (P09471 whole entry, looked up): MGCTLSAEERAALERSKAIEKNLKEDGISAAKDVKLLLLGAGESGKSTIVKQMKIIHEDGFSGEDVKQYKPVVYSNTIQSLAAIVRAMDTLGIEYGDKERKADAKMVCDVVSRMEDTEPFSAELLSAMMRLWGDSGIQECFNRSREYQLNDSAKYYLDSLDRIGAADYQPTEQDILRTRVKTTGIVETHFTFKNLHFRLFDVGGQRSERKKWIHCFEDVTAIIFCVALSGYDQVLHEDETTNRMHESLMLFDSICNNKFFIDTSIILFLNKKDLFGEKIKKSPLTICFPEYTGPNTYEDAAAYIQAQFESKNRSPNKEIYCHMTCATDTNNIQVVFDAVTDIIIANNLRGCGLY
# RGS16-Gao: modulates binding between human RGS16 and Galphao. O15492+P09471. bead-based flow cytometry RGS16-Galphao binding, fluorescence; actives lie on both sides. binding response (% of control), % at 10 µM. 220,000 compounds, 0.38% hits;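 further: Galphao activated by GDP with aluminum fluoride before binding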
# RGS4-Gao reg: human RGS4-Galphao interaction regulation; P09471; Multiplexed bead flow cytometry, RGS4-Galphao binding; actives lie on both sides; binding response (% of control), % at 10 µM; 220,000 compounds, 0.33% hits; AID 1415; in the data active means binding response below about 49% or above about 150%; inactive means in between;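 further: fluorescent Galphao activated with aluminum fluoride binding bead-coupled RGS4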
# Avidin fluor: compound fluoresces at 488/530 nm on avidin beads; compound fluorescence 488/530 nm, flow cytometry; active compounds read high; fluorescence (KMESF) at 10 µM; 220,000 compounds, 0.38% hits; in the data active means fluorescence above about 47
# RGS7-Gao reg: modulates binding of RGS7 to human Galphao. 220,000 compounds, 0.35% hits. Multiplexed bead flow cytometry; actives lie on both sides. binding response (% of control), % at 10 µM. P09471; in the data active means binding response below about 49% or above about 150%; inconclusive means no clear call, values can overlap the other calls; inactive means in between;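 further: fluorescent Galphao held in activated GDP-AlF4 state binding bead-coupled RGS7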
# RGS-Gao: RGS4-Galphao interaction regulator (human) | shares compounds with RGS16-Gao | multiplexed bead flow cytometry, RGS–Galpha-o binding | RGS4–Galpha-o binding response, % at 10 µM | 1,600 compounds, 99% hits | AID 1504;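 further: fluorescently labeled Galpha-o bound to GDP with aluminium fluoride binding biotinylated RGS beads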
# Avidin counter: interferes with biotinylated probe binding to avidin beads; AID 1783; inhibition, % at 10 µM; 1,700 tested, under 10 active; shares compounds with RGS16-Gao; streptavidin beads, fluorescein-biotin binding, flow cytometry;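 active means inhibition above 50%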;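 further: median green fluorescence of gated singlet beads compared with DMSO control wells; 0% = DMSO wells and 100% = complete loss of bead fluorescence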
# RGS8-Gao single: RGS8-Galphao interaction regulation, single point confirmation; shares compounds with RGS16-Gao; bead-based flow cytometry RGS8-Galphao binding, fluorescence; actives lie on both sides; binding response (% of control), % at 10 µM; 1,700 compounds, 3% hits; AID 1836; in the data active means binding response below about 72% or above about 130%; inactive means in between;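 further: Galphao activated as GDP AlF4 complex before binding bead RGS8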
# RGS7-Gao single: confirmation of regulators of human RGS7-Galphao interaction | shares compounds with RGS16-Gao | bead-based flow cytometry RGS7-Galphao binding; actives lie on both sides | response (percent of control binding), % at 10 µM | 1,700 compounds, 7.8% hits | AID 1837; in the data active means response below about 75% or above about 130%; inactive means in between;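 further: fluorescent Galphao activated with GDP and aluminum fluoride binding bead-coupled RGS7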
# RGS16-Gao conf: RGS16-Galphao interaction regulation, single point confirmation | AID 1838 | 1,700 compounds, 4% hits | bead-based flow cytometry, RGS16-Galphao binding; actives lie on both sides | shares compounds with RGS16-Gao | response (% of control binding), % at 10 µM; in the data active means response below about 74% or above about 130%; inactive means in between;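 further: Galphao activated as the GDP aluminium fluoride complex binding bead-coupled RGS16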
# RGS4-Gao single: RGS4-Galphao interaction regulation, single point confirmation. binding response (% of control), % at 10 µM. shares compounds with RGS16-Gao. 1,700 compounds, 4% hits. RGS4-Galphao binding, multiplexed bead flow cytometry; actives lie on both sides; in the data active means binding response below about 74% or above about 130%; inactive means in between
# RGS19-Gao conf: confirmation of regulators of human RGS19-Galphao interaction. shares compounds with RGS16-Gao. bead-based flow cytometry RGS19-Galphao binding; actives lie on both sides. response (percent of control binding), % at 10 µM. 1,700 compounds, 5% hits. AID 1841; in the data active means response below about 50% or above about 160%; inactive means in between;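 further: 100% = no compound control and 0% = blank background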
# An asterisk follows results filed as active; u = inconclusive; x = not tested or not shown; [ ] = another dose, or the depositor's remark. Unless noted, how the calls were made is not given here.
SMILES,GSH bead fluor,RGS8-Gao,RGS16-Gao,RGS4-Gao reg,Avidin fluor,RGS7-Gao reg,RGS-Gao,Avidin counter,RGS8-Gao single,RGS7-Gao single,RGS16-Gao conf,RGS4-Gao single,RGS19-Gao conf
CCC(C)(C)NC(=O)C1CCN(S(=O)(=O)c2cccs2)CC1,38,129,364*[activator],465*[activator],80*,424*[activator],x,3,101,102,101,101,85
Cn1c(=O)n(C)c2cc(/C=C3/SC(=O)N(CC(=O)N4CCOCC4)C3=O)ccc21,15,93,83,95,3,96,x,x,x,x,x,x,x
O=c1cc(C(F)(F)C(F)F)oc2ccccc12,39,x,x,x,x,x,x,1,97,96,97,98,107
COc1cccc(C2C(C(=O)c3cc4cccc(OC)c4o3)=C(O)C(=O)N2c2cc(C)on2)c1OC (stereo unspecified),27,34*,1.2*,-0.4*,-1,11*,x,0,102,106,104,106,100
Cc1cc(Cl)c(S(=O)(=O)N2CCN(c3ccccn3)CC2)cc1OCC(=O)NC1CCCCC1,x,101,96,95,6,u,x,x,x,x,x,x,x
COc1ccc(N2CCN(C(=O)c3cccc4nc(C)oc34)CC2)cc1,15,15*,13*,22*,1,19*,x,0,100,95,98,96,86
Cc1ccnc2nc(C(=O)NC3=NCCS3)nn12,11,105,110,107,26,104,x,x,x,x,x,x,x
Cc1cc(C)cc(N(CC(=O)NCCSCc2ccccc2)S(C)(=O)=O)c1,10,104,108,119,77*,180*[activator],119*,0,100,47*,82,60*,48*
Cc1ccc([N+](=O)[O-])cc1N/C=C1\CCCCC1=O,19,97,98,99,8,98,x,x,x,x,x,x,x
CN1CCN(C(=O)c2cn(-c3ccccc3)nc2-c2cccnc2)CC1,30,x,151,152*[activator],x,144,x,-1,101,100,99,101,89
CCOc1cc(NC(=S)Nc2ccccc2OC)c(OCC)cc1NC(=O)c1ccccc1C,27,99,99,99,10,98,x,x,x,x,x,x,x
COc1ccc(C(=O)NC(=O)Nc2ncccc2C)cc1,48,70,2.9*,77,2,74,77*,-1,102,107,104,103,100
O=S1(=O)[C@H]2C[C@@H]3C=C[C@]2(CN1Cc1ccc(C(F)(F)F)cc1)O3,x,83,100,99,12,u,x,0,101,88,97,95,80
CC(=O)c1cccc(NC(=O)NCc2cccnc2)c1,38,x,x,x,x,x,x,-1,100,98,98,99,96
COC(=O)CNC(c1ccccc1)c1cc(Cl)ccc1NC(=O)c1cccc(Cl)c1 (stereo unspecified),19,102,108,102,3,105,x,x,x,x,x,x,x
CC1=C(C(=O)NCc2ccccc2)C(c2cccs2)n2ncnc2N1 (stereo unspecified),4,79,-63*,69,3,81,69*,1,98,100,101,100,102
O=CNc1ccc(S(=O)(=O)NCc2ccccc2)cc1,15,102,103,103,5,103,x,x,x,x,x,x,x
Cc1[nH]n(-c2ccccc2)c(=O)c1/C=N/Nc1nncc(-c2ccccc2)n1,17,x,x,x,x,x,x,1,95,89,91,93,59
